Data on eight compounds can be found in PubChem BioAssay (NCATS).

The structures appear in SMILES notation. Results filed as inconclusive are left out. The list shows a part of the results. Activity calls are given as the source filed them. Calls come from the whole dose curve; as a rule, active = well fitted curve in the direction sought with a large enough effect; inconclusive = small, poorly fitted or top-dose-only effect, or another doubt; inactive = no such curve, though single readings can be large; an effect the other way counts as inactive or inconclusive.

Assay [1] is described as follows: qHTS for differential inhibitors of proliferation of Plasmodium falciparum line 3D7 (AID 1876). Note: potency is the fitted concentration of half-maximal effect. On the technique in general: Quantitative high-throughput screening tests each substance at several concentrations.
Assay [2] in a line: qHTS for differential inhibitors of proliferation of Plasmodium falciparum line W2 (AID 1883).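 Note: potency is the fitted concentration of half-maximal effect; parasites grown with compound for 72 h before lysis and staining.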 The conditions noted are these: Potency: Plasmodium falciparum W2 proliferation inhibition.
The target of assay [3] is ATP-dependent DNA helicase Q1 (Homo sapiens) (UniProt P46063). The experiment in a line: qHTS Validation Assay for Inhibitors of RecQ-Like Dna Helicase 1 (RECQ1) (AID 2353). Note: potency is the fitted concentration of half-maximal effect. A digest of the protocol: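 50 nM RECQ1T1 preincubated 15 min with compound in Tris pH 8.0 buffer with MgCl2, DTT, Tween-20 and 2.5 ug/ml poly(dI-dC); started with 200 nM TAMRA/BHQ-2 forked duplex and 2 mM ATP. Unwinding read as fluorescence (525/598 nm), two reads 2 h apart.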
ATP-dependent DNA helicase Q1 (Homo sapiens), sequence (P46063 whole entry, looked up): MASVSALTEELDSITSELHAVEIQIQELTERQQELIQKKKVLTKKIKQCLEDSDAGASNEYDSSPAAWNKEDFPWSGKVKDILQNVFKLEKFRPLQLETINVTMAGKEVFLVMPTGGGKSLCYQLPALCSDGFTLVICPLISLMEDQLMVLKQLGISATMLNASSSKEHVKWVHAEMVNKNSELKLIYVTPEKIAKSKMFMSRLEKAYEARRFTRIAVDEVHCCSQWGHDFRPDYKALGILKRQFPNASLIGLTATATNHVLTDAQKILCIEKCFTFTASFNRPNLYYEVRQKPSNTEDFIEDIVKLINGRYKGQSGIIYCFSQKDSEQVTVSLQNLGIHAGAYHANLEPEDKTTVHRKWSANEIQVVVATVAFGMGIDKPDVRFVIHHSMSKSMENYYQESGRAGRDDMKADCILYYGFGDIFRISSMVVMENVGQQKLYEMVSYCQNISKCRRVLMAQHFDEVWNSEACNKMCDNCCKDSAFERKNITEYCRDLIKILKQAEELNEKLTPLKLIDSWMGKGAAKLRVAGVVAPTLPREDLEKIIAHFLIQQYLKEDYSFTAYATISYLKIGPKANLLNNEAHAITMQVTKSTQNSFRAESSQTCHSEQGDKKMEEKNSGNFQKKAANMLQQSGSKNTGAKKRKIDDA

Assay [4] in a line: qHTS for differential inhibitors of proliferation of Plasmodium falciparum line D10 (AID 1877).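 Note: potency is the fitted concentration of half-maximal effect; parasites grown with compound for 72 h before DNA staining.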
Assay [5] can be described thus: qHTS for differential inhibitors of proliferation of Plasmodium falciparum line Dd2 (AID 1882). Note: potency is the fitted concentration of half-maximal effect; nearly all actives have a fitted effect of over 65% in size. The following applies: Potency: Plasmodium falciparum Dd2 proliferation inhibition. A digest of the protocol: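 Dd2-infected erythrocytes (0.3% parasitemia, 2.5% hematocrit final) incubated with compound 72 h at 37 C, 5% CO2; lysed with saponin/Triton buffer containing SYBR Green I, incubated overnight in the dark, then read by fluorescence (485/535 nm). Normalized to 0.29 uM artemisinin and DMSO.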

Assay [6] is described as follows: qHTS for differential inhibitors of proliferation of Plasmodium falciparum line HB3 (AID 1886).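 Note: potency is the fitted concentration of half-maximal effect; parasites grown with compound for 72 h before SYBR Green readout.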 The conditions noted are these: Potency: Plasmodium falciparum HB3 proliferation inhibition.
The target of assay [7] is Endonuclease 4 (Escherichia coli (strain K12)) (UniProt P0A6C1). The experiment in a line: Counterscreen for APE1 Inhibitors: qHTS Assay for Inhibitors of Endonuclease IV (AID 2565). The text has this:
Assay Provider: David M. Wilson, III, National Institute on Aging, NIH
Screening Center PI: Austin, C.P.
Screening Center: NIH Chemical Genomics Center [NCGC]
Escherichia coli endonuclease IV (Endo IV) is the key member of the AP endonuclease superfamily that catalyzes the cleavage of damaged DNA backbone immediately 5' of an AP site. E. coli EndoIV has the same functional activities as human APE1 but has no sequence or structural homology to the human protein. Herein, we utilize E. coli EndoIV to counter screen compound libraries as part of a high-throughput campaign for APE1 inhibitor identification. […]
Inhibition of APE1 activity was screened by utilizing double-stranded short substrate containing tetrahydrofuran (THF) abasic site labeled with rhodamine-type fluorophore (TAMRA) at the 5'-end and with non-fluorescent Black Hole Quencher-2 (BHQ-2) at the opposing 3'-end. An increase in the fluorescence intensity due to incision of the abasic site by APE1 was used to measure the enzyme activity. […]
Three uL of enzyme were dispensed to 1536-well Greiner black solid bottom plates. […] The plates were immediately transferred into ViewLux High-throughput CCD imager (Perkin-Elmer) in order to measure the reaction progress in kinetic mode (three reads every 60 seconds) using 525 nm excitation and 598 nm emission fluorescence protocol. […]
(In general: Counterscreens check selectivity or assay interference.)

Assay [8] has as its target Ferritin light chain (Equus caballus) (UniProt P02791). The experiment in a line: qHTS Validation Assay for Identification of Novel General Anesthetics (AID 2323). Note: potency is the fitted concentration of half-maximal effect. In outline: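 Apoferritin from horse spleen (10 uM) was mixed with 1-aminoanthracene at 50% saturation in PBS, then compounds were added. After 10 min at room temperature, fluorescence was read (ex 380 nm, em 535 nm) and normalized to free-probe and complex controls.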

On to `CN(C)CCCC1(c2ccc(F)cc2)OCc2cc(C#N)ccc21` (centres undefined), for which the Potency was 10 µM (active) in assay [1] and 2.24 µM (active) in assay [2]. Further, the Potency result in assay [3] was “inactive”.
In the case of `CC(C)c1ccc2c(c1)c(SC(C)(C)C)c(CC(C)(C)C(=O)O)n2Cc1ccc(Cl)cc1`, the Potency in assay [1] is 6.31 µM (active); in assay [4], 12.6 µM (active); in assay [5], 12.6 µM (active); in assay [2], 3.16 µM (active); in assay [6], 11.2 µM (active). In addition, in assay [7], the result was inactive.
As to `Oc1ccc(-c2nc(-c3ccc(F)cc3)c(-c3ccncc3)[nH]2)cc1`, the Potency in assay [1] is 11.2 µM (active); in assay [5], 11.2 µM (active); in assay [2], 6.31 µM (active). Also, the Potency entry in assay [8] and in assay [3] was “inactive” throughout.
In the case of `O=c1c(O)c(-c2cc(O)c(O)c(O)c2)oc2cc(O)cc(O)c12`, the Potency in assay [1] is 10 µM (active); in assay [5], 4.47 µM (active); in assay [2], 14.1 µM (active); in assay [3], 0.891 µM (active). The Potency entry in assay [8] is “inactive”.
With `C[C@H](Cc1ccc(O)c(O)c1)[C@@H](C)Cc1ccc(O)c(O)c1`, the Potency in assay [1] is 12.6 µM (active); in assay [4], 12.6 µM (active); in assay [2], 10 µM (active); in assay [6], 14.1 µM (active); in assay [8] it was 12.6 µM (active); in assay [3] it was 11.2 µM (active).
As to `NC(=NCc1ccccc1)NC(=O)c1nc(Cl)c(N)nc1N`, the Potency was 0.562 µM (active) in assay [1], 0.891 µM (active) in assay [4], 5.01 µM (active) in assay [2] and 1 µM (active) in assay [6]. The Potency entry in assay [8] and in assay [3] was “inactive” each time.
As for `O=Nc1c(-c2c(O)[nH]c3cc(Br)ccc23)[nH]c2ccccc12`, the Potency in assay [1] was 2 µM (active); in assay [4], 3.98 µM (active); in assay [5], 7.94 µM (active); in assay [2], 2.24 µM (active); in assay [6], 2.24 µM (active). Moreover, the Potency result in assay [3] was “inactive”.
Take `CC(=O)O[C@H]1C(=O)[C@@]2(C)C([C@H](OC(=O)c3ccccc3)[C@]3(O)C[C@H](OC(=O)[C@H](O)[C@@H](NC(=O)c4ccccc4)c4ccccc4)C(C)=C1C3(C)C)[C@]1(OC(C)=O)CO[C@@H]1C[C@@H]2O` (some centres undefined): the Potency in assay [1] was 0.0708 µM (active); in assay [4], 0.1 µM (active); in assay [5], 0.158 µM (active); in assay [2] it was 0.0224 µM (active); in assay [6], 0.251 µM (active). Moreover, the Potency result in assay [8] and in assay [3] was “inactive” in each case.
